This is part of a sample that, as a whole, favours compounds with a hit. Of some 79,000 tested, about 15% had one in any assay. Calls of active or inactive are those of the source. Rule as the data show it: active = growth inhibition above about 70%; inactive = the rest.
Experiment: NCI Yeast Anticancer Drug Screen. Data for the cln2 rad14 strain (AID 165);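 also: 0% = growth equal to vehicle treated cultures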
Details: S. cerevisiae cln2 rad14 strain, at 50.0 µM, active compounds read high
Method in brief: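 Growth inhibition, relative to vehicle-treated controls, is the read-out. The test organism is a yeast strain with defined genetic alterations, cln2 rad14.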

| SMILES | growth inhibition |
| --- | --- |
| Cc1cn(C2CC(O)C(CO)O2)c(=O)nc1NC1CC1 (stereo not given) | -13% (inactive) |
| CNCSc1ccccc1 | -11.6% (inactive) |
| Cc1ccc(NC(=S)NC(Cc2ccccc2)c2ccccc2)cc1 (stereo not given) | 78.5% (active) |
| CC(=O)NS(=O)(=O)c1ccc(NC(=O)COC(=O)c2cccc3c(=O)c4ccccc4[nH]c23)cc1 | 7.1% (inactive) |
| Cc1ccc(CNC2=C(Cl)C(=O)c3ccccc3C2=O)cc1C | 97.2% (active) |
| Cc1ccc(Cl)c2c1C(=O)c1ccccc1C2=O | 14.8% (inactive) |
| NC(=O)/C(=C\c1ccncc1)c1cccc2ccccc12 | -3.35% (inactive) |
| CC(=O)OCC1OC(n2nc(/C=C/c3ccccc3)c(=O)n(-c3ccccc3)c2=S)C(OC(C)=O)C(OC(C)=O)C1OC(C)=O (stereo not given) | -10.3% (inactive) |
| COC1(OC)C(c2ccc(Cl)cc2)C(C#N)(C#N)C1(OC)OC (stereo not given) | -48.4% (inactive) |
| N=C(N)S/C=C/C(=O)O | -4.65% (inactive) |
| Clc1ccc(/C=N/c2ccccn2)cc1 | 19.9% (inactive) |
| Clc1nnc(Cl)c2ncccc12 | -2.95% (inactive) |
| O=C(NN=C1CCCCC1)c1ccccc1 | -25.8% (inactive) |
| Clc1ccc2c(N3CCC(CCC4CCN(c5ncnc6cc(Cl)ccc56)CC4)CC3)ncnc2c1 | -39.4% (inactive) |
| CCOC(=O)Nc1cc2c(c(N)n1)N=C(CN(C)c1ccccc1)CN2 | 16.3% (inactive) |
| NCCCN(CCO)CCO | -31.9% (inactive) |
| Nc1nc(Cl)nc(Nc2ccc(-c3cc4ccc(-c5ncc[nH]5)cc4[nH]3)cc2)n1 | 31.7% (inactive) |
| CCCC(C(C)=O)C(C)=O | 0.3% (inactive) |
| O=C(O)C(CSC(c1ccccc1)(c1ccccc1)c1ccccc1)NSc1ccccc1[N+](=O)[O-] (stereo not given) | 96.5% (active) |
| Cc1ccc(-c2cc(-c3ccco3)nc(N)n2)o1 | 4.3% (inactive) |

| SMILES | growth inhibition |
| --- | --- |
| O=C(c1cc(O)c(O)c(O)c1)c1ccc(O)c(O)c1O | 5.2% (inactive) |
| CC(=O)Nc1ccc(/C=C/C(=O)c2sc(-c3cccnc3)nc2C)cc1 | 17.9% (inactive) |
| COC(=O)c1cc(Cl)c(C(=O)OC)cc1Cl | 0.6% (inactive) |
| CN1CCCc2cccc(NC(=O)C3CCCNC3=O)c21 (stereo not given) | -32.8% (inactive) |
| O=C(O)C1Cc2c([nH]c3ccccc23)C(CCCCO)N1 (stereo not given) | -15.4% (inactive) |
| CCN(CC)CCNC(=O)c1ccccc1NC(=O)C(=O)Nc1ccccc1C(=O)NCCN(CC)CC | -5.15% (inactive) |
| CO[C@@H]1C=C[C@@]23c4cc5c(cc4CN(C[C@@H]2O)[C@H]3C1)OCO5 | 14.8% (inactive) |
| COc1c(Cl)cc(Cl)c(C)c1C(C)C(=O)O (stereo not given) | 16.3% (inactive) |
| O=C(O)c1c(Cl)c(Cl)c(Cl)c(Cl)c1C(=O)Nc1cccc(C(F)(F)F)c1 | -7.35% (inactive) |
| COc1nc(SC)nc2c1cnn2C1OC(C(O)CO)C(OC)C1O (stereo not given) | 9.95% (inactive) |
| Cc1ccc(S(=O)(=O)N2CCSCCN(S(=O)(=O)c3ccc(C)cc3)CCN(S(=O)(=O)c3ccc(C)cc3)CC2)cc1 | -19.9% (inactive) |
| CN(C)NC(=O)Oc1ccc(Cl)cc1 | -4.55% (inactive) |
| Cc1cc(C)c(NC(=O)CC#N)cc1C | -51.4% (inactive) |
| CC(=O)OC1CC2CC1C1C=CCC21 (stereo not given) | 11.3% (inactive) |
| O=[N+]([O-])c1ccccc1C=Nc1ccc2nc(SCc3ccccc3)sc2c1 | 0.7% (inactive) |
| Cc1ccc(C(=O)c2ccc(O)cc2)cc1 | -21.8% (inactive) |
| N/N=C1\C(=O)N(Cc2ccccc2)C(=O)C1C(=O)NCc1ccccc1 (stereo not given) | -36.8% (inactive) |
| CCN(CC)C(COC(=O)Nc1ccccc1)COC(=O)Nc1ccccc1 | -13.8% (inactive) |
| COC(=O)C(=O)C(C(=O)C(=O)Nc1cccc(OC)c1)c1nc2ccc(Cl)cc2[nH]c1=O (stereo not given) | -10.2% (inactive) |
| O=c1nc(NC2CC2)ccn1C1OC(CO)C(O)C1O (stereo not given) | -0.25% (inactive) |
